# Measured values taken from the supplement of paper PMC7411054.
# Counter-ions that a name gives are not always drawn.
# Experiments:
# Conditions in all cases: treatment time: 24 h
# A549-ACTB-RAB5A [1] = assay: lowest phenotypically active concentration; higher = less potent
# Procedure, shortened: (§1)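 Two criteria together defined phenotypic activity: deviation and reproducibility. Deviation meant ≥3 of 4 wells beyond the 95th percentile of Euclidean distances in solvent control wells, and reproducibility meant a median replicate Pearson correlation above the 95th percentile of non-replicates. Wells had been treated for 24 h at 0.3, 1, 3 or 9 µM in fifteen gene-edited A549, HepG2 and WPMY1 reporter lines before live imaging.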
# A549-CANX-COX4 [2] = assay: as above
# Procedure, shortened: as §1
# A549-GM130-SQSTM1 [3] = assay: as above
# Procedure, shortened: as §1
# A549-TP53BP1-CLTA [4] = assay: as above
# Procedure, shortened: as §1
# A549-TUBA1B-RELA [5] = assay: as above
# Procedure, shortened: as §1
# A549-ACTB-RAB5A [6] = assay: phenotypically active (imaging signature differs from DMSO and reproducible) at any of 0.3-9 uM (binary (1 = active, 0 = inactive)); higher = active
# Procedure, shortened: as §1
# A549-CANX-COX4 [7] = assay: as above
# Procedure, shortened: as §1
# A549-GM130-SQSTM1 [8] = assay: as above
# Procedure, shortened: as §1
# A549-TP53BP1-CLTA [9] = assay: as above
# Procedure, shortened: as §1
# A549-TUBA1B-RELA [10] = assay: as above
# Procedure, shortened: as §1
# HepG2-ACTB-RAB5A = assay: as above
# Procedure, shortened: as §1
# HepG2-CANX-COX4 = assay: as above
# Procedure, shortened: as §1
# HepG2-GM130-SQSTM1 = assay: as above
# Procedure, shortened: as §1
# HepG2-TP53BP1-CLTA = assay: as above
# Procedure, shortened: as §1
# HepG2-TUBA1B-RELA = assay: as above
# Procedure, shortened: as §1
# WPMY1-ACTB-RAB5A = assay: as above
# Procedure, shortened: as §1
# WPMY1-CANX-COX4 = assay: as above
# Procedure, shortened: as §1
# WPMY1-GM130-SQSTM1 = assay: as above
# Procedure, shortened: as §1
# WPMY1-TP53BP1-CLTA = assay: as above
# Procedure, shortened: as §1
# WPMY1-TUBA1B-RELA = assay: as above
# Procedure, shortened: as §1
Structure (SMILES),lowest phenotypically active concentration (A549-ACTB-RAB5A [1]),lowest phenotypically active concentration (A549-CANX-COX4 [2]),lowest phenotypically active concentration (A549-GM130-SQSTM1 [3]),lowest phenotypically active concentration (A549-TP53BP1-CLTA [4]),lowest phenotypically active concentration (A549-TUBA1B-RELA [5]),phenotypically active (A549-ACTB-RAB5A [6]),phenotypically active (A549-CANX-COX4 [7]),phenotypically active (A549-GM130-SQSTM1 [8]),phenotypically active (A549-TP53BP1-CLTA [9]),phenotypically active (A549-TUBA1B-RELA [10]),phenotypically active (HepG2-ACTB-RAB5A),phenotypically active (HepG2-CANX-COX4),phenotypically active (HepG2-GM130-SQSTM1),phenotypically active (HepG2-TP53BP1-CLTA),phenotypically active (HepG2-TUBA1B-RELA),phenotypically active (WPMY1-ACTB-RAB5A),phenotypically active (WPMY1-CANX-COX4),phenotypically active (WPMY1-GM130-SQSTM1),phenotypically active (WPMY1-TP53BP1-CLTA),phenotypically active (WPMY1-TUBA1B-RELA)
Nc1nccc2c1ncn2[C@@H]1C=C(CO)[C@@H](O)[C@H]1O [3-Deazaneplanocin A hydrochloride],≤ 0.3 µM,1 µM,3 µM,≤ 0.3 µM,3 µM,1 (active),1 (active),1 (active),1 (active),1 (active),1 (active),1 (active),1 (active),1 (active),1 (active),1 (active),1 (active),1 (active),1 (active),1 (active)
Cc1cc(/N=N/c2ccc(S(=O)(=O)Nc3ccccn3)cc2)c(N)cc1O,9 µM,9 µM,9 µM,9 µM,9 µM,1 (active),1 (active),1 (active),1 (active),1 (active),1 (active),1 (active),1 (active),1 (active),1 (active),1 (active),1 (active),1 (active),1 (active),1 (active)
O=C(Nc1c[nH]nc1-c1nc2cc(CN3CCOCC3)ccc2[nH]1)NC1CC1,≤ 0.3 µM,≤ 0.3 µM,≤ 0.3 µM,≤ 0.3 µM,≤ 0.3 µM,1 (active),1 (active),1 (active),1 (active),1 (active),1 (active),1 (active),1 (active),1 (active),1 (active),1 (active),1 (active),1 (active),1 (active),1 (active)
CC(C)(C)c1cnc(CSc2cnc(NC(=O)C3CCNCC3)s2)o1,≤ 0.3 µM,≤ 0.3 µM,≤ 0.3 µM,≤ 0.3 µM,≤ 0.3 µM,1 (active),1 (active),1 (active),1 (active),1 (active),1 (active),1 (active),1 (active),1 (active),1 (active),1 (active),1 (active),1 (active),1 (active),1 (active)
CC(C)n1c(/C=C/[C@@H](O)C[C@@H](O)CC(=O)O)c(-c2ccc(F)cc2)c2ccccc21.CC(C)n1c(/C=C/[C@H](O)C[C@H](O)CC(=O)O)c(-c2ccc(F)cc2)c2ccccc21 [Fluvastatin sodium],≤ 0.3 µM,9 µM,3 µM,9 µM,9 µM,1 (active),1 (active),1 (active),1 (active),1 (active),1 (active),1 (active),1 (active),1 (active),1 (active),1 (active),1 (active),1 (active),1 (active),1 (active)
Oc1cccc(-c2nc(N3CCOCC3)c3oc4ncccc4c3n2)c1 [PI 103 hydrochloride],≤ 0.3 µM,≤ 0.3 µM,≤ 0.3 µM,≤ 0.3 µM,≤ 0.3 µM,1 (active),1 (active),1 (active),1 (active),1 (active),1 (active),1 (active),1 (active),1 (active),1 (active),1 (active),1 (active),1 (active),1 (active),1 (active)
CN(C)CC(=O)N1CCC[C@@H](n2nc(-c3ccc(Oc4ccccc4)cc3)c3c(N)ncnc32)C1,1 µM,9 µM,1 µM,9 µM,1 µM,1 (active),1 (active),1 (active),1 (active),1 (active),1 (active),1 (active),1 (active),1 (active),1 (active),1 (active),1 (active),1 (active),1 (active),1 (active)
O=C(Nc1ccc(-c2ccnc(Nc3ccc(N4CCOCC4)cc3)n2)cc1)[C@@H]1CCCN1,3 µM,9 µM,3 µM,9 µM,3 µM,1 (active),1 (active),1 (active),1 (active),1 (active),1 (active),1 (active),1 (active),1 (active),1 (active),1 (active),1 (active),1 (active),1 (active),1 (active)
CC(C)(N)c1cc(C(=O)N[C@@H]2CCc3ccc(OC4=C5CCC(=O)N=C5NC=C4)cc3C2)cc(C(F)(F)F)c1 [ML 786 dihydrochloride],1 µM,1 µM,1 µM,3 µM,1 µM,1 (active),1 (active),1 (active),1 (active),1 (active),1 (active),1 (active),1 (active),1 (active),1 (active),1 (active),1 (active),1 (active),1 (active),1 (active)
Cc1ccc(NC(=O)CCCCCC(=O)Nc2ccccc2N)cc1,1 µM,3 µM,1 µM,3 µM,3 µM,1 (active),1 (active),1 (active),1 (active),1 (active),1 (active),1 (active),1 (active),1 (active),1 (active),1 (active),1 (active),1 (active),1 (active),1 (active)
COc1cc(OC2CCN(C)CC2)ccc1Nc1ncc2c(n1)n(C1CCCC1)c(=O)n2C,3 µM,3 µM,3 µM,3 µM,3 µM,1 (active),1 (active),1 (active),1 (active),1 (active),1 (active),1 (active),1 (active),1 (active),1 (active),1 (active),1 (active),1 (active),1 (active),1 (active)
Cc1ncc(-c2ccnc(Nc3ccc(S(C)(=O)=O)cc3)n2)n1C(C)C,≤ 0.3 µM,≤ 0.3 µM,≤ 0.3 µM,≤ 0.3 µM,≤ 0.3 µM,1 (active),1 (active),1 (active),1 (active),1 (active),1 (active),1 (active),1 (active),1 (active),1 (active),1 (active),1 (active),1 (active),1 (active),1 (active)
COc1ccc(S(=O)(=O)N(C(C)=O)c2ccccc2/C=C/c2cc[n+]([O-])cc2)cc1,1 µM,3 µM,≤ 0.3 µM,3 µM,≤ 0.3 µM,1 (active),1 (active),1 (active),1 (active),1 (active),1 (active),1 (active),1 (active),1 (active),1 (active),1 (active),1 (active),1 (active),1 (active),1 (active)
COc1cc2nc(-c3cc(F)ccc3O)nc(N[C@@H]3CNC[C@H]3C(C)(C)O)c2cc1OC,3 µM,9 µM,9 µM,9 µM,9 µM,1 (active),1 (active),1 (active),1 (active),1 (active),1 (active),1 (active),1 (active),1 (active),1 (active),1 (active),1 (active),1 (active),1 (active),1 (active)
